MARV entry inh: Marburg virus entry inhibition; Marburg virus pseudotyped entry inhibition, cell reporter; 1.8% of 300,000 active; Potency, µM (highest dose often 37.8 µM), for the others: at the top dose activity change, negative = inhibition, most hits filed as inhibitors; calls by dose curve; tested in HEK293 cells; note: potency is the fitted concentration of half-maximal effect
HCV inhibitor: HCV inhibition; Huh7.5.1 HCVcc-Cre infection, luciferase reporter, 44 h; Potency, µM (highest dose often 41.8 µM), for the others: at the highest dose activity change, negative = inhibition, most hits filed as inhibitors; 3.4% of 340,000 active; note: potency is the fitted concentration of half-maximal effect
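Cells (1,000/well) were plated 4 h before compound, then infected with HCVcc-Cre virus (~0.5 moi). After 44 h further culture, infection was read as luciferase luminescence following a 15 min substrate incubation at room temperature.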
Pf growth 96h: inhibits malaria parasite growth, 96 h; Potency, µM (highest dose often 28.7 µM), without a hit: at the highest dose activity change, negative = inhibition, actives largely listed as inhibitors; P. falciparum luciferase reporter growth, 96 h; 6.9% of 320,000 active; note: potency is the fitted concentration of half-maximal effect
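Infected RBCs, 2% Hct / 0.05% parasitemia final; luciferase-reporter P. falciparum; cpd 96 h, 37 C, 5% CO2; luciferase detection reagent; luminescence.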
Pf growth 48h: P. falciparum growth inhibition at 48 hours (one generation); 5.9% of 310,000 active; Potency, µM (titrated, usually from 28.7 µM), for the others: at the highest dose activity change, negative = inhibition, usual class: inhibitors; P. falciparum luciferase growth in erythrocytes, 48 h; note: potency is the fitted concentration of half-maximal effect
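Luciferase-expressing P. falciparum in infected erythrocytes (2% hematocrit, 0.1% parasitemia final) in RPMI 1640/0.5% Albumax were exposed to compound for 48 hours at 37 C, 5% CO2; growth read as luminescence.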
HCMV inh: human cytomegalovirus inhibition; HFF cells, HCMV-luciferase reporter, 72 h; hits give low values; activity change, negative = inhibition, % at 57.5 µM; 4.5% of 410,000 active; AID 1259415; in the data active = activity change below about -60%; inconclusive = no clear call, values can overlap the other calls; inactive = above about -39%
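Steps: HFFs plated, 16 h 37C; compounds added; HCMV-luciferase added to MOI 1 PFU/cell; 72 h 37C; OneGlo reagent, 5 min room temperature; luminescence read, normalized to controls.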
LASV entry inh: Lassa virus entry inhibition; 1.2% of 300,000 active; Lassa virus pseudotype entry inhibition, cell reporter; Potency, µM (top dose mostly 37.9 µM), for inactives: at the top dose activity change, negative = inhibition, actives largely listed as inhibitors; calls by dose curve; tested in HEK293 cells; note: potency is the fitted concentration of half-maximal effect; nearly all actives have a fitted effect of over 50% in size
* = called active by the depositor; ? = inconclusive; . = no result given; [ ] = dose if it differs, or a comment. Compounds with a hit are over-represented: about 14% of the library has one in this group of screens. Unless noted, calls come from the whole dose curve; as a rule, active = well fitted inhibition curve with a large enough effect; inconclusive = small, poorly fitted or top-dose-only effect, or another doubt; inactive = no such curve, though single readings can be large or run the other way. % is set by controls: 0 for no effect and ±100 for the full control effect.

SMILES | MARV entry inh | HCV inhibitor | Pf growth 96h | Pf growth 48h | HCMV inh | LASV entry inh
O=C1CCCN2N=C(SCC(=O)Nc3ccccc3C(F)(F)F)SC2=N1 | 11% | . | ? | ? | 72 | 0%
Cc1ccc(N2CC(C(=O)OCC(=O)c3ccc(F)cc3)CC2=O)cc1 (configuration not stated) | -9%[46.1 µM] | 1% | 2.9µM* | 13% | 54 | -7%[46.1 µM]
CC(C)(C)c1cc(NCc2ccccn2)n2ncc(-c3ccccc3)c2n1 | ? | 13µM* | ? | ? | -7 | ?
Cc1ccc(N2CCN(C(C(=O)Nc3c(C)cccc3C)c3ccccc3OC(F)(F)F)CC2)cc1 (configuration not stated) | . | . | . | . | -16 | .
CCn1c(SCC(=O)Nc2cc(C)on2)nc2c(c1=O)SCC2 | 13% | . | -6% | ? | 1 | -8%
COc1ccc(C(=O)N2CCC(N3CCN(c4ccccc4)CC3)CC2)cc1OC | 13% | 14% | 37% | -18% | 12 | -11%
COc1ccc(NC(=O)C(CC(C)C)NC(=O)C2CCCCC2)cc1 (configuration not stated) | ? | . | . | . | 7 | 3%[46.1 µM]
CCn1cc([N+](=O)[O-])c(C(=O)N2CCOCC2)n1 | ? | 5% | -11% | 2% | -11 | ?
CCN(CC)S(=O)(=O)c1cc(OC)ccc1N=Nc1ccc(O)c2ncccc12 | . | 5µM* | 39% | ? | -97* | .
Cn1cc(Br)c(C(=O)Nc2sc3c(c2C(N)=O)CCCC3)n1 | ? | -9% | 4.1µM* | 39% | 87 | ?
O=c1cc(CN2CCN(c3ccccc3F)CC2)c2ccccc2o1 | . | . | . | . | -14 | 12%[46.1 µM]
O=Cc1cn(CC(O)CN2CCCCC2)c2ccccc12 (configuration not stated) | ? | -3% | ? | 27% | 12 | 14%
Cc1ccc(-c2nnc(SCC(=O)N/N=C/c3ccc(C)s3)n2-c2ccccc2)cc1 | ? | -16% | -11% | 2% | -35 | 16µM*
CCc1cccc(OCC(=O)Nc2cc(S(=O)(=O)N3CCOCC3)ccc2N2CCCC2)c1 | . | ? | 8.3µM* | ? | 16 | .
Cc1ccc(N2C(S)=C(C#N)C(=O)NC23CCCCC3)cc1 | 8% | 13% | 2% | -9% | -60* | 4%
CC(=O)C(=Nc1ccccc1Cl)NNc1ccc(Cl)cc1 | -29% | ? | 4.7µM* | 12µM* | 5 | ?
Cc1ccccc1-n1c(=O)/c(=C\c2ccco2)s/c1=C(/C#N)C(=O)Nc1ccccc1 | -28% | -16% | 10% | 1.5µM* | -29 | -16%
COc1ccc(CCNC(=O)c2ccc(CNS(=O)(=O)c3cc(C)ccc3C)cc2)cc1OC | 10µM* | ? | 5.2µM* | . | ? | ?
COc1ccc(Cl)cc1NC(=S)N(CCCN1CCOCC1)Cc1cn(C)c2ccccc12 | ? | 10µM* | 13% | ? | -71* | -14%
CSc1ccc(CNC(=O)c2sc3ncnc(N(C)C4CCCCC4)c3c2C)cc1 | . | . | . | . | -19 | 1%[46.1 µM]
O=C(CCCCCn1c(SCc2ccncc2)nc2ccccc2c1=O)NCc1ccco1 | ? | 10µM* | 21% | 8.3µM* | -21 | -2%
COc1ccc(C)cc1NC(=O)CN1c2ccccc2S(=O)(=O)c2ccccc21 | . | . | . | . | 14 | 9%[46.1 µM]
CCOc1cccc(C2c3[nH]c4ccccc4c3CCN2C(=O)CCC2CCCC2)c1 (configuration not stated) | . | . | . | . | -17 | ?
Cc1onc(-c2ccccc2)c1C(=O)OCCOc1ccccc1F | -26%[46.1 µM] | ? | -27% | ? | ? | -28%
CCCOc1ccc(N2C(=O)C[C@@H](N(Cc3ccc(S(N)(=O)=O)cc3)C(=O)CC)C2=O)cc1 | 3% | . | . | . | . | .
SMILES | MARV entry inh | HCV inhibitor | Pf growth 96h | Pf growth 48h | HCMV inh | LASV entry inh
O=C(CSc1nnnn1-c1cccc(Cl)c1)Nc1ccc2c(c1)CCC2 | . | 6% | 1.9µM* | 4% | . | .
CCN1C=C(Cc2ccc(F)cc2)C2=C(C1)C(c1ccc(F)cc1)C(C#N)=C(N)O2 (configuration not stated) | ? | -8% | ? | . | 27 | ?
COc1cccc(CNCCC2=C3C=CC=CC3N=C2)c1 (configuration not stated) | 11µM* | . | . | . | . | .
O=C(CN1CCN(c2ccc(O)cc2)CC1)N(C1CC1)C1CCS(=O)(=O)C1 (configuration not stated) | 3% | 13% | ? | ? | -28 | 23%
COc1ccc2cc(C=O)n(C)c2c1 | . | 4% | ? | 14% | 11 | .
Cc1ccc(Cn2nc(C)c(C(=O)NCC(c3cccs3)N3CCOCC3)c2Cl)cc1 (configuration not stated) | -13% | 4% | ? | 12µM* | ? | 13µM*
Cc1cc(=O)oc2cc(OCc3c(F)cccc3Cl)ccc12 | . | . | . | . | 16 | .
CN1[C@@H]2CC[C@H]1CC(OC(c1ccccc1)c1ccccc1)C2 (some centres not stated) | 5µM* | . | 4.8µM* | 17µM* | . | .
CC1=CC[C@@H](COc2ccccc2)O[C@@]2(C1)C(=O)N(CC1CC1)c1ccccc12 | 20%[14.2 µM] | . | . | . | . | .
Cc1cc(O)c2ccccc2c1O | . | . | 8.5µM* | -29% | . | .
CC(C)C(c1nnnn1Cc1ccco1)N1CCN(c2nc3ccccc3s2)CC1 (configuration not stated) | -9%[46.1 µM] | ? | . | ? | ? | ?
COc1ccc2cc(CO)n(C)c2c1 | . | ? | ? | 12µM* | -5 | .
O=S(=O)(NCc1ccncc1)c1ccccc1 | -4% | ? | -88% | . | ? | -10%
Cc1cccc(/C=C/C(=O)c2ccc([N+](=O)[O-])o2)c1 | . | 0.63µM* | -1% | ? | -103* | .
CCOc1ccc(CN(C)C(=O)CCNC(=O)c2ccco2)cc1 | . | -1% | -13% | -8% | -18 | .
Cc1ccc(C(C(=O)NCc2ccco2)N(C(=O)CNC(=O)c2cccs2)c2c(C)cccc2C)cc1 (configuration not stated) | ? | 0% | 33% | 4% | ? | -24%[46.1 µM]
O=C(Nc1cccc(C(F)(F)F)c1)Nc1nnc([C@H]2C[C@H](O)[C@@H](CO)O2)s1 | . | . | . | . | -36 | .
COc1ccc(/C=N\NC(=O)c2ccc(-c3ccccc3)cc2)c(OC)c1OC | -13% | ? | 0.83µM* | 9% | 51 | ?
Cc1ccccc1/C=C/C(=O)c1ccc([N+](=O)[O-])o1 | . | ? | ? | ? | -103* | .
O=C(/C=C/c1ccccc1Cl)Nc1cccc(O)c1 | . | -10% | 375% | 278% | 28 | .
Cc1ccc(-c2cc(C(=O)NCc3cnn(C)c3)c3cc(Br)ccc3n2)cc1 | -1%[46.1 µM] | ? | -3% | ? | 62 | ?
COc1ccc(C2/C=C\CN(C(=O)C3CCCC3)[C@H](Cc3ccccc3)C(=O)N2Cc2ccc(F)cc2)cc1 (some centres not stated) | . | -15% | 10µM* | 8.3µM* | 9 | .

High-throughput results deposited in PubChem by National Center for Advancing Translational Sciences (NCATS).
